# Pf growth 96h = inhibits malaria parasite growth, 96 h. 320,000 compounds, 6.9% hits. Potency, µM (top dose mostly 28.7 µM), for inactives: at the highest dose activity change, negative = inhibition, usual class: inhibitors. P. falciparum luciferase reporter growth, 96 h; note: potency is the fitted concentration of half-maximal effect; % is set by controls: 0 for no effect and ±100 for the full control effect
#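 P. falciparum expressing integrated firefly luciferase, in erythrocytes at 2% hematocrit, 0.05% parasitemia, incubated with compounds 96 h at 37 C, 5% CO2. Growth inhibition read as loss of luminescence; two-generation exposure targets delayed-death apicoplast inhibitors.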
# Pf growth 48h = P. falciparum growth inhibition at 48 hours (one generation). P. falciparum luciferase growth in erythrocytes, 48 h. Potency, µM (titrated, usually from 28.7 µM), for inactives: at the top dose activity change, negative = inhibition, usual class: inhibitors. 310,000 compounds, 5.9% hits; note: potency is the fitted concentration of half-maximal effect; % is set by controls: 0 for no effect and ±100 for the full control effect
#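 A one-generation exposure of luciferase-tagged malaria parasites in RPMI 1640/Albumax erythrocyte culture, 37 C and 5% CO2. Inhibition is inferred from decreased luminescence after adding detection reagent.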
# SARS PLpro yeast-1 = blocks SARS-CoV papain-like protease in a yeast assay; S. cerevisiae expressing SARS-CoV PLpro, growth rescue; Potency, µM (series often up to 32.9 µM), for the others: at the top dose activity, positive = growth rescue, usual class: activators; 330,000 compounds, 0.19% hits; calls by dose curve; note: potency is the fitted concentration of half-maximal effect; 0% is about no effect; nearly all actives have a fitted effect of over 55% in size
# Sm TGR inh = S. mansoni TGR enzyme inhibition; Q962Y6; purified TGR, DTNB reduction, TNB absorbance 405 nm; Potency, µM (top dose mostly 114 µM), for the others: at the top dose activity change, negative = inhibition, usual class: inhibitors; 360,000 compounds, 3% hits; AID 485364; note: potency is the fitted concentration of half-maximal effect; % is set by controls: 0 for no effect and ±100 for the full control effect; nearly all actives have a fitted effect of over 60% in size
#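 TGR 20 nM + NADPH 100 uM (dispensed conc.), cpd preinc 15 min RT; start with NADPH (500 uM addition) then DTNB (15 mM addition). Kinetic TNB absorbance, 405 nm filter. Four-parameter Hill fit across titration.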
# SARS PLpro yeast-2 = Validates SARS-CoV PLpro inhibitor hits in yeast; yeast expressing SARS-CoV PLpro, growth phenotype rescue; 1,000 compounds, 19% hits; shares compounds with SARS PLpro yeast-1; AID 652038; calls only; call rule not given here
# An asterisk follows results filed as active; i = inactive; u = inconclusive; x = no result given; + = active, no number; [ ] = remark or other dose. An excerpt weighted towards active compounds, which were near 12% of everything screened. Unless noted, calls come from the whole dose curve; as a rule, active = well fitted curve in the direction sought with a large enough effect; inconclusive = small, poorly fitted or top-dose-only effect, or another doubt; inactive = no such curve, though single readings can be large; an effect the other way counts as inactive or inconclusive.
SMILES,Pf growth 96h,Pf growth 48h,SARS PLpro yeast-1,Sm TGR inh,SARS PLpro yeast-2
CN1C(=O)/C(=C2/C=CC=CN2C)OC1=S,15%,-2%,u,-31%,u
O=S(=O)(Nc1ccc2c(c1)nc1n2CCN(Cc2ccccc2)C1)c1ccccc1,39%,66%,0%,-26%,x
O=C(CC(Nc1ccc(F)cc1)c1ccccc1)c1ccccc1 (stereo not drawn),63%,18%,3.2µM*,-8%,i
Cc1ccc(NC(=S)Nc2ccc3cn[nH]c3c2)cc1C,10%,26%,2.5µM*,-9%,u
O=C(NN1C(=O)/C(=C/c2ccc(O)c(O)c2)SC1=S)c1ccccc1,10µM*,-24%,u,6%,i
Cc1ccc(/C=N/Nc2nc3ccccc3[nH]2)s1,u,u,2.8µM*,-15%,i
Cc1ccc(C2/C(=C(\O)c3ccc4c(c3)OCCO4)C(=O)C(=O)N2CC2CCCO2)cc1 (stereo not drawn),u,7%,-4%,9%,x
O=C(COC(=O)C1C2CC3OC(=O)C1C3C2)Nc1ccccc1 (stereo not drawn),u,9%,2%,-8%,x
O=C1NCC(c2ccccc2)C1C(=O)N/N=C\c1ccc(-c2ccc(Cl)c(Cl)c2)o1 (stereo not drawn),-98%,x,-20%,-4%,x
Cc1ccccc1NC1=NC(=S)N(c2ccccc2)C12CCOC(C)(C)C2 (stereo not drawn),u,u,5%,-22%,x
CSc1nnc(COc2ccc(C)cc2)n1N,7%,29%,u,-1%,i
Nc1c(Cl)cc(-c2[nH]c3cc(C(=O)NCCO)ccc3c(=O)c2O)cc1Cl,u,u,u,-10%,+
C/C(=N\NC(=O)CCCNc1ccc(C)cc1)c1ccccn1,u,u,u,-19%,+
COC(=O)Nc1ccccc1C(=O)N1CCC(O)(c2ccc(Cl)cc2)CC1,-27%,-24%,u,-1%,i
Nc1ccc(NC(=O)c2cccc(C(=O)Nc3ccc(N)cc3Cl)c2)c(Cl)c1,143%,-19%,0%,1%,x
O=C1CCCC2=C1C1O[C@](CCCCN3C(=O)c4ccccc4C3=O)(Cc3c1ccc1ccccc31)O2,-6%[5.75 µM],u,1%[6.58 µM],6%[22.9 µM],x
COc1cc(/C=N/NC(=O)c2cnccn2)ccc1O,u,14%,3.5µM*,5%,i
NC(=S)N/N=C/c1ccc2c(c1)OCCO2,-7%,113%,14µM*,0%,+
CCNC(=S)NNC(=O)c1ccccn1,u,u,u,-12%,i
CNC(=S)N/N=C/C1=CCC2CC1C2(C)C (stereo not drawn),4.1µM*,5.9µM*,13µM*,2%,+
CCOc1ccc(CC(=N)C2=C(O)CC(C)(C)CC2=O)cc1OCC,u,1%,18%,-13%,x
COc1ccc(C(c2sc3nc(C)nn3c2O)N2CCC(O)CC2)cc1OC (stereo not drawn),2%,-1%,0%,-7%,x
Cn1c(=O)c2c(-c3ccccc3F)c3c(nc2n(C)c1=O)-c1ccccc1C3O (stereo not drawn),0.23µM*,-21%,4%,-18%,x
CCN1C(=O)[C@H]2[C@H]3CN=C(SCC(=O)c4ccccc4)N3[C@@](C)(C(=O)OC)[C@H]2C1=O,x,x,x,x,i
CCC1(c2ccccc2)NC(=O)N(CC(=O)Nc2ccccc2C(=O)N2CCCCC2)C1=O (stereo not drawn),35%,7%,0%,4%,x
SMILES,Pf growth 96h,Pf growth 48h,SARS PLpro yeast-1,Sm TGR inh,SARS PLpro yeast-2
Cc1ccc(CNC(=O)COCc2cc(-c3cccs3)on2)cc1,x,x,x,41%,x
CC(=O)N1CCc2c(sc3c2c(=O)n(CCc2ccccc2)c(=O)n3Cc2ccccc2C)C1,x,x,x,5%,x
CC(CC(=O)Nc1ccc(F)c([N+](=O)[O-])c1)c1ccccc1 (stereo not drawn),27%,-15%,u,-21%,i
COc1ccc(OC)c(C(=O)N/N=C/c2ccccn2)c1,9%,79%,-6%,0%,x
CC(=O)O[C@@]12CO[C@@H]1C[C@@H](O)[C@@]1(C)C(=O)[C@H](O)C3=C(C)[C@@H](OC(=O)[C@H](O)[C@@H](NC(=O)c4ccccc4)c4ccccc4)C[C@@](O)([C@@H](OC(=O)c4ccccc4)C12)C3(C)C (stereo partly drawn),0.046µM*,u,u,-13%,u
COc1ccc(-n2nnc(-c3nsc(NC(=O)c4cccs4)n3)c2C)cc1OC,x,x,x,-2%,x
CCN1CCCC1CN(Cc1cc2c(C)cc(C)cc2[nH]c1=O)C(=O)NC1CCCCC1 (stereo not drawn),x,9.3µM*,u,-23%,i
Cc1nn(C)c(C)c1S(=O)(=O)N(CC(=O)NCCCN1CC(C)CC(C)C1)c1ccc(C(C)C)cc1 (stereo not drawn),-7%,u,1%,-1%,x
O=C1c2ccccc2NC(c2ccc(-c3ccc(C(F)(F)F)cc3)o2)N1O (stereo not drawn),x,x,13%,x,x
O=C(CN1CC(c2ccccc2)CC1=O)N/N=C/c1cc(Br)ccc1O (stereo not drawn),53%,-73%,10µM*,1%,+
Cc1ccc2cc3cc(C(=O)N(C)c4ccccc4C)oc3nc2c1,x,x,x,1%,x
Cn1c(=O)c2c(nc(SCc3nc(N)nc(N4CCCCC4)n3)n2C)n(C)c1=O,u,-6%,u,5%,i
COc1cccc(CNC(=O)CS(=O)(=O)Cc2nc(-c3ccc(C)cc3)oc2C)c1OC,u,-22%,15%,u,x
COc1ccc2ccc(O)c(CN(C)CC(=O)Nc3ccccc3C(F)(F)F)c2c1,u,12µM*,1%,1.8µM*,x
COc1ccc(C2NC(c3ccc(OC)cc3)C(C)C(=O)C2C)cc1 (stereo not drawn),-33%,u,-1%,-4%,x
CCN(CC)CCNc1nc(SC)nc2sc3c(c12)CCN(C)C3,u,u,0%,4%,x
COC(=O)[C@H](C(C)C)N(Cc1ccccc1)S(=O)(=O)CCN1CCN(c2ccccc2)CC1,x,x,-27%,x,x
Cc1cc(C)nc(SCc2nnc(SCC(=O)Nc3nccs3)n2Cc2ccco2)n1,-18%,-24%,1%,-26%,x
CC(C)N1CCc2c(sc(NC(=S)NC(=O)c3ccccc3)c2C#N)C1,0.47µM*,10µM*,-2%,-16%,x
Cc1cccc(Cn2nnc3c(=O)[nH]c(C4CCN(C(=O)c5ccc(F)cc5)CC4)nc32)c1,x,x,x,0%,x
Cc1ccccc1-c1ncnn1-c1sc2c(c1C#N)CCCCC2,x,x,x,4%,x
CC(=O)N1CCN(c2ccc(NC(=O)c3ccc(N4CCCC4)c([N+](=O)[O-])c3)cc2Cl)CC1,u,12µM*,2%,1%,x
O=C1CC(c2ccco2)CC(O)=C1C=Nc1cc(Cl)ccc1Cl (stereo not drawn),31%,1%,-23%,u,x
Cc1cc(Br)ccc1NC(=O)c1coc(=O)c2ccccc12,x,x,x,-1%,x
COc1cccc(N=CC2=C(O)CC(C)(C)CC2=O)c1,-8%,-7%,x,-4%,i
SMILES,Pf growth 96h,Pf growth 48h,SARS PLpro yeast-1,Sm TGR inh,SARS PLpro yeast-2
COc1ccc2oc(C(=O)OCC(=O)NC3(C#N)CCCC3)c(C)c2c1,2%,u,2%,6%,x
O=C(CN1CCCCC1)c1ccc(OC(F)F)cc1,-15%,7%,u,-2%,i
COc1ccccc1OCC(=O)NNC(=O)c1ccc2c(=O)n3c(nc2c1)CCC3,10%,96%,5%,12%,x
O=c1c(N2CCc3ccccc3C2)csc2ccc(F)cc12,x,x,x,0%,x
CCOc1ccc(-c2nnc3ccc(SCC(=O)Nc4nc5ccccc5s4)nn23)cc1,-69%,-39%,u,-2%,i
Cn1ncc(Cl)c1C(=O)N/N=C/c1ccccn1,-10%,18%,u,-9%,+

# High-throughput results from PubChem.
